# The panel holds about 83,000 compounds, 20% with a hit somewhere; the sample as a whole holds those more often.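 Percent growth is the endpoint: 0 to 100 indicates growth inhibition (40 means 60% inhibition), 0 means no net growth, and negative values indicate cell death.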 A number with no mark means an inactive call. Activity calls are given as the source filed them. How the source made its calls: active means growth percent below 10; inactive means the rest.
# Tested on: SK-MEL-2 melanoma
# Assay: NCI-60 one-dose screen, 48 h (100 = growth as untreated, 0 = no growth, -100 = all killed)
# Conditions: 10 µM unless noted
row,Structure (SMILES),growth
1,N=C(N)c1ccc(-c2ccc(-c3ccco3)o2)cc1F,-66.8% (active)
2,Cc1nn(-c2ccccc2)c2nc3c(nc12)C1=NCCN1C(c1ccc(Cl)cc1)N3 (configuration not stated),79.5%
3,COc1ccc(-c2ccc(-c3ccc(C(=N)N)s3)s2)cc1,-78.4% (active)
4,N=C(N)c1ccc(-c2ccc(-c3cccs3)s2)cc1F,-80.2% (active)
5,Cc1csc(N/N=C/c2ccncc2)n1,97.7%
6,CCCCCCCCCCCCCCCC1=NCCN1,96%
7,CCS(=O)(=O)Nc1cccc(Nc2c3cccc(C)c3nc3c(C)cccc23)c1OC,51.4%
8,N/C(=N\O)c1ncc(-c2ccc(C(F)(F)F)cc2)c(NC2CCCCCC2)n1,-90.6% [100 µM] (active)
9,N/N=C(\C(=N\N)c1ccccc1)c1ccccc1,98.7%
10,Cc1cc(Nc2c3ccccc3nc3ccccc23)ccc1NS(C)(=O)=O,40.7%
11,O=C(CC(=O)c1ccccc1F)Nc1ccc([N+](=O)[O-])cc1,84%
12,CCCCCCCCCCCC1=NC(C)(C)CN1CCO,87.8%
13,COc1cc2ccc(C(C)=O)cc2cc1OC,108%
14,CCN(C(=O)CCl)C(C)(C)C(SSSC(c1ccc(Cl)cc1)C(C)(C)N(CC)C(=O)CCl)c1ccc(Cl)cc1 (configuration not stated),78.5%
15,COc1cc2c(cc1OC)-c1cc(OC)c(OC)cc1C(CN(C)C)C2 (configuration not stated),29% [100 µM]
16,FC(F)(F)c1cc(-c2nnc3n2N=C(Cl)CS3)cc(C(F)(F)F)c1,123%
17,COc1ccc(/C=N/NC(N)=S)c(OC)n1,94%
18,O=C1c2cccc3cccc(c23)C(=O)N1CCCCCCCCCCN1C(=O)c2cccc3cccc(c23)C1=O,93.6%
19,O=C1OC(/C=C/c2ccccc2)=NC/1=C/c1ccccc1[N+](=O)[O-],94.7%
20,O=[N+]([O-])c1ccc(Sc2nc(Cl)nc(NC3CCCC3)n2)cc1,-91.7% [100 µM] (active)
21,O=C(NCCN1CCCCC1)n1cc(-c2ccncc2)c(-c2ccc(Cl)c(O)c2)n1,60.8%
22,CC(C)(C)c1cc(C[P+](c2ccccc2)(c2ccccc2)c2ccccc2)cc(C(C)(C)C)c1O,-39.9% (active)
23,N#Cc1ccc(-c2ccc(-c3cccs3)o2)cc1F,70.8%
24,Cc1cccc2nc3ccccc3c(Nc3ccc(NS(C)(=O)=O)cc3)c12,112%
25,COc1cc(OC)cc(-c2ccc(-c3ccc(C(=N)N)s3)s2)c1,-85.4% (active)
26,COC(=O)[C@H](Cc1cn(C)cn1)NC(=O)[C@H](CC(C)C)NC(=O)Nc1cc(C(F)(F)F)cc(C(F)(F)F)c1,-95.4% [100 µM] (active)
27,CCOC(=O)c1cc(C(=O)OCC)c(C)nc1C,124%
28,COC(=O)[C@@H](Cc1c[nH]c2ccccc12)NC(=O)/C=C/c1ccccc1,16.6%
29,CCOC(=O)C(CCCCC(NC(C)=O)(C(=O)OCC)C(=O)OCC)(NC(C)=O)C(=O)OCC,95.9%

# Tested on: EKVX NSCLC
# Assay: as above
# Conditions: 10 µM unless noted
row,Structure (SMILES),growth
1,CCOC(=O)Cn1c(-c2nonc2NC(=O)c2ccccc2F)nc2ccccc21,71.1%
2,CC(C)OC1OC(OC(C)C)C(OC(C)C)OC1OC(C)C (configuration not stated),103%
3,Cc1csc(N/N=C/c2ccncc2)n1,90.1%
4,CCCCCCCCCCCCCCCC1=NCCN1,85.2%
5,N/N=C(\C(=N\N)c1ccccc1)c1ccccc1,94%
6,COc1cc(/C=C/c2cc(/C=C/c3ccc(O)c(OC)c3)n(C(=O)Nc3ccc(F)c(Cl)c3)n2)ccc1O,-17.7% (active)
7,CCCCCCCCCCCC1=NC(C)(C)CN1CCO,68.7%
8,Cc1ccccc1Nc1n[nH]c(Cc2ccccc2)n1,103%
9,CNC1=C([N+](=O)[O-])C(c2ccccc2O)C(C#N)=C(c2cccs2)O1 (configuration not stated),97.2%
10,CCCCOC(=O)c1cc(O)c(O)c(O)c1,83.6%
11,COc1cc2ncnc(Nc3ccc(S(=O)(=O)Nc4cc(C)on4)cc3)c2cc1OCCCN1CCN(c2ccc([N+](=O)[O-])cc2)CC1,116%
12,C=C(c1ccc(C(=O)NCCCn2ccnc2)cc1)c1cc2c(cc1C)C(C)(C)CCC2(C)C,27.1%
13,O=C(NCCN1CCCCC1)n1cc(-c2ccncc2)c(-c2ccc(Cl)c(O)c2)n1,114%
14,C=C1C(=O)O[C@H]2[C@H]1CC/C(COC(=O)NCc1[nH]nc3ccccc13)=C\CC[C@@]1(C)O[C@@H]21,50.1%
15,CCOC(=O)c1cc(C(=O)OCC)c(C)nc1C,102%

# Tested on: SN12C renal
# Assay: as above
# Conditions: 10 µM unless noted
row,Structure (SMILES),growth
1,N=C(N)c1ccc(-c2ccc(-c3ccco3)o2)cc1F,39.8%
2,CCOC(=O)Cn1c(-c2nonc2NC(=O)c2ccccc2F)nc2ccccc21,57.9%
3,CC(C)OC1OC(OC(C)C)C(OC(C)C)OC1OC(C)C (configuration not stated),94.6%
4,Cc1nn(-c2ccccc2)c2nc3c(nc12)C1=NCCN1C(c1ccc(Cl)cc1)N3 (configuration not stated),89.5%
5,COc1ccc(-c2ccc(-c3ccc(C(=N)N)s3)s2)cc1,-51.8% (active)
6,N=C(N)c1ccc(-c2ccc(-c3cccs3)s2)cc1F,-65.3% (active)
7,Cc1csc(N/N=C/c2ccncc2)n1,97.8%
8,CCCCCCCCCCCCCCCC1=NCCN1,-51.6% (active)
9,CCS(=O)(=O)Nc1cccc(Nc2c3cccc(C)c3nc3c(C)cccc23)c1OC,12.5%
10,N/C(=N\O)c1ncc(-c2ccc(C(F)(F)F)cc2)c(NC2CCCCCC2)n1,-91.3% [100 µM] (active)
11,N/N=C(\C(=N\N)c1ccccc1)c1ccccc1,88.9%
12,COc1cc(/C=C/c2cc(/C=C/c3ccc(O)c(OC)c3)n(C(=O)Nc3ccc(F)c(Cl)c3)n2)ccc1O,2.06% (active)
13,Cc1cc(Nc2c3ccccc3nc3ccccc23)ccc1NS(C)(=O)=O,39.6%
14,O=C(CC(=O)c1ccccc1F)Nc1ccc([N+](=O)[O-])cc1,85.3%
15,CCCCCCCCCCCC1=NC(C)(C)CN1CCO,72.6%
16,COc1cc2ccc(C(C)=O)cc2cc1OC,95.1%
17,Cc1ccccc1Nc1n[nH]c(Cc2ccccc2)n1,104%
18,CNC1=C([N+](=O)[O-])C(c2ccccc2O)C(C#N)=C(c2cccs2)O1 (configuration not stated),98.2%
19,CCN(C(=O)CCl)C(C)(C)C(SSSC(c1ccc(Cl)cc1)C(C)(C)N(CC)C(=O)CCl)c1ccc(Cl)cc1 (configuration not stated),88.3%

row,Structure (SMILES),growth
1,COc1cc2c(cc1OC)-c1cc(OC)c(OC)cc1C(CN(C)C)C2 (configuration not stated),43.7% [100 µM]
2,CCCCOC(=O)c1cc(O)c(O)c(O)c1,62.7%
3,FC(F)(F)c1cc(-c2nnc3n2N=C(Cl)CS3)cc(C(F)(F)F)c1,82.1%
4,COc1cc2ncnc(Nc3ccc(S(=O)(=O)Nc4cc(C)on4)cc3)c2cc1OCCCN1CCN(c2ccc([N+](=O)[O-])cc2)CC1,102%
5,COc1ccc(/C=N/NC(N)=S)c(OC)n1,98.5%
6,O=C1c2cccc3cccc(c23)C(=O)N1CCCCCCCCCCN1C(=O)c2cccc3cccc(c23)C1=O,100%
7,O=C1OC(/C=C/c2ccccc2)=NC/1=C/c1ccccc1[N+](=O)[O-],104%
8,C=C(c1ccc(C(=O)NCCCn2ccnc2)cc1)c1cc2c(cc1C)C(C)(C)CCC2(C)C,19.5%
9,O=[N+]([O-])c1ccc(Sc2nc(Cl)nc(NC3CCCC3)n2)cc1,-88.9% [100 µM] (active)
10,O=C(NCCN1CCCCC1)n1cc(-c2ccncc2)c(-c2ccc(Cl)c(O)c2)n1,81.6%
11,CC(C)(C)c1cc(C[P+](c2ccccc2)(c2ccccc2)c2ccccc2)cc(C(C)(C)C)c1O,12.2%
12,N#Cc1ccc(-c2ccc(-c3cccs3)o2)cc1F,89.1%
13,Cc1cccc2nc3ccccc3c(Nc3ccc(NS(C)(=O)=O)cc3)c12,38.9%
14,COc1cc(OC)cc(-c2ccc(-c3ccc(C(=N)N)s3)s2)c1,-69.5% (active)
15,C=C1C(=O)O[C@H]2[C@H]1CC/C(COC(=O)NCc1[nH]nc3ccccc13)=C\CC[C@@]1(C)O[C@@H]21,35.4%
16,COC(=O)[C@H](Cc1cn(C)cn1)NC(=O)[C@H](CC(C)C)NC(=O)Nc1cc(C(F)(F)F)cc(C(F)(F)F)c1,-92.8% [100 µM] (active)
17,CCOC(=O)c1cc(C(=O)OCC)c(C)nc1C,105%
18,COC(=O)[C@@H](Cc1c[nH]c2ccccc12)NC(=O)/C=C/c1ccccc1,50.7%
19,CCOC(=O)C(CCCCC(NC(C)=O)(C(=O)OCC)C(=O)OCC)(NC(C)=O)C(=O)OCC,101%
